Screen size: about 340,000 compounds; about 2,100 (0.62%) were called active.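 Rule for the calls: active = first-screen hits whose inhibition reached a set limit at any dose in the follow-up dose series; inconclusive = inhibition above the set first-screen limit but never retested; inactive = the rest.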 These entries were drawn from the full list. Entries with a potency or affinity are not part of this list.
What follows are molecules tested against Rac GTPase-activating protein 1 (Homo sapiens) (UniProt Q9H0H5) (assay: MgcRacGAP GTPase-activating activity inhibitors, confirmation, biochemical, ADP Hunter fluorescence, primary and confirmatory (AID 624330;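 note: fluorescence reports GDP produced by GAP-driven GTP hydrolysis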)). Details: MgcRacGAP-stimulated Rac1 GTP hydrolysis, at 30 µM, stronger effect = higher value, GST-tagged Rac1 F28L mutant substrate.
Chain of Rac GTPase-activating protein 1 (Homo sapiens) (Q9H0H5 whole entry, looked up): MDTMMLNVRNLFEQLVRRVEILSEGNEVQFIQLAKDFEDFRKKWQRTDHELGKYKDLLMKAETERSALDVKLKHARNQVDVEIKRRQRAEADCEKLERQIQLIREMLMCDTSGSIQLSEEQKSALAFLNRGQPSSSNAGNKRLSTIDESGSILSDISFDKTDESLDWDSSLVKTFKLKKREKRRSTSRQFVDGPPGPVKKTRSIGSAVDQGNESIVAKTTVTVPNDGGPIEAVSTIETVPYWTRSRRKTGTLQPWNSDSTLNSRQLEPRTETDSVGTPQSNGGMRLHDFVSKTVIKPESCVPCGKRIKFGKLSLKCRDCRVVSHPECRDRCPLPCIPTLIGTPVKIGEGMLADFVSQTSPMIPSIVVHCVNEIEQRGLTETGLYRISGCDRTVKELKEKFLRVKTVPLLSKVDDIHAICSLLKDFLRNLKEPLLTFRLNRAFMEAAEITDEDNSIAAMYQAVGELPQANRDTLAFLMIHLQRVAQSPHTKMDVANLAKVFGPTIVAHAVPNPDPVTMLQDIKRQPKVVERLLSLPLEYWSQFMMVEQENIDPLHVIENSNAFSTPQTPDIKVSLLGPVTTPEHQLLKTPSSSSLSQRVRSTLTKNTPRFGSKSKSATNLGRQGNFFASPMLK

inhibition, inactive:
COc1ccc(N(CC(C)C)S(=O)(=O)c2nnc(NC(=O)CC(C)C)s2)cc1 2.69%, CC(=O)Nc1cc(-c2ccccc2)nn1Cc1ccc(Cl)cc1 -1.04%, [O-]/[N+](=N\Nc1ccc(Cl)cc1)c1ccccc1 9.79%, CN(C)c1ccc(/C=C/c2cc[n+](C)cc2)cc1 22.9%, CN(C)c1ccc(C=Cc2ccnc3c(O)cccc23)cc1 8.47%, CC[n+]1ccccc1/C=C/c1ccc(N(C)C)cc1 10.2%, CC[n+]1cc(C)ccc1/C=C/c1ccc(N(C)C)cc1 7.19%, CN1/C(=C/c2cc[n+](C)c3ccccc23)C=Cc2ccccc21 31.4%, CN1C=C/C(=C\c2cc[n+](C)c3ccccc23)c2ccccc21 -0.62%, Fc1ccc(C2CC(c3ccco3)n3ncnc3N2)cc1 (stereo not given) -3.61%, Cc1cc(C(=O)Nc2sccc2C(N)=O)c(C)o1 2.82%, CCc1ccc2oc(C(=O)Nc3cccnc3)c(C)c2c1 3.43%, COc1ccc(NC(=O)NC(C)c2ccccc2)cc1 (stereo not given) 7.88%, CN1CCN(c2nc3ccccn3c(=O)c2/C=C(\C#N)S(=O)(=O)c2ccccc2)CC1 10.8%, O=C(CCN1C(=O)C2C3CC(C(Br)C3Br)C2C1=O)OCC(=O)c1ccccc1 (stereo not given) 7.46%, O=C(CNS(=O)(=O)c1ccc(Cl)cc1)NC1CCCCC1 -0.07%, Cc1cc(C(=O)NCc2ccc(F)cc2)n(-c2ccccc2)n1 12.3%, COc1ccc(CN2CCN(CCCc3ccccc3)C(CCO)C2)c(OC)c1 (stereo not given) 3.22%, COc1cccc(N2CCN(Cc3ncc(-c4ccccc4)o3)CC2)c1 7.37%, Cc1ccccc1/C=N/Nc1nc2ccccc2[nH]1 18.4%, Cn1c(/N=C/c2c[nH]c3ccccc23)nc2ccccc21 8.49%, Cc1cc(N/N=C/c2c[nH]c3ccccc23)c2ccccc2n1 -1.16%, Cc1ccc(/C=N/Nc2nc3ccccc3[nH]2)s1 -6%, Cc1cc(=O)[nH]c(N/N=C/c2c[nH]c3ccccc23)n1 22.9%, COc1ccc(/C=N/Nc2nc3ccccc3[nH]2)c(OC)c1OC 12.8%, Fc1c(F)c(F)c(N/N=C/c2c[nH]c3ccccc23)c(F)c1F 3.69%, CC(C)n1c(/N=C/c2c[nH]c3ccccc23)nc2ccccc21 1.11%, Cc1ccc(-c2nc(C3CCN(S(C)(=O)=O)CC3)no2)cc1 10.6%, O=C1NC(Cc2ccccc2)c2nc3ccc(Cl)cc3c(=O)n2-c2ncccc21 (stereo not given) 7.29%, CC(NS(C)(=O)=O)C(c1cccs1)N1CCN(C)CC1 (stereo not given) 10.3%, CCOC(=O)N1CCN(CC(O)COc2ccc(C(C)C)c(C)c2)CC1 (stereo not given) 5.78%, COCC1CCCCN1C(=O)c1ccc(OC2CCN(CCc3ccccc3)CC2)cc1 (stereo not given) 10.2%, COC(=O)c1cc(S(=O)(=O)N2CCC(c3cc(OC)ccc3OC)C2)c[nH]1 (stereo not given) 8.61%, Cc1ccc(-c2sc(C)nc2CC(=O)O)cc1 13.9%, O=C(Nc1cccc(-n2cnnn2)c1)c1cc(Cl)nc(Cl)c1 9.64%, COc1ccccc1/C=C/C(=O)OCc1nc2ccccc2c(=O)[nH]1 7.19%, CC(C)(Oc1ccc(Cl)cc1)C(=O)NC1CC1 7.55%, CCC(C)c1ccc(OCC(=O)Nc2ccc3c(c2)C(=O)NC3=O)cc1 (stereo not given) 5.62%, c1ccc(-c2ccccc2OCCCCN2CCCCC2)cc1 29.3%, C=CCNC(=S)N/N=C(\C)c1ccc(-n2ccnc2)cc1 -11.5%, CN(CC(=O)Nc1ccc(S(N)(=O)=O)cc1)C1CCCCC1 1.98%, CN(CC(=O)Nc1ccc(Cl)c(Cl)c1)C1CCCCC1 23.1%, COc1ccc(NC(=O)CN(C)C2CCCCC2)cc1Cl 12.2%, CN(CC(=O)Nc1ccc(Cl)cc1)C1CCCCC1 9.37%, CC1CCCCN1CC(=O)Nc1ccc2c(c1)OC(F)(F)O2 (stereo not given) -6.38%, O=C(CN1CCOCC1)Nc1ccc2c(c1)OC(F)(F)O2 1.95%, c1ccc(Cc2nc3ccccc3o2)cc1 8.84%, CCN(c1ccccc1)S(=O)(=O)c1ccc(C(=O)Nc2cccc(NC(C)=O)c2)cc1 5.09%, COc1ccc(/C=C2\SC(=S)N(CCC(=O)Nc3ccc(C(=O)O)cc3)C2=O)cc1OC 0.85%, CC(=O)Nc1ccc(N=NN2CCOCC2)cc1 4.54%, CC(=Nc1ccccc1)Nc1ccccc1 5.11%, O=C(Cc1ccccc1)Nc1ccc(C(=O)Nc2ccc(O)cc2)cc1 24.4%, O=C(COC(=O)c1ccc(O)cc1)Nc1ccccc1 10.2%, O=C(CC(=O)Nc1ccc(F)cc1)Nc1ccc(F)cc1 5.61%, NC(=Nc1ccccc1)Nc1ccccc1 7.17%, COCC(=O)Nc1ccc(F)cc1 -1.69%, CC(=O)Nc1ccc(N=Nc2ccccc2)cc1 0.87%, CCC(Oc1ccccc1)C(=O)Nc1ccccc1N1CCCC1 (stereo not given) 7.77%, CNC(=O)c1oc(-c2ccccc2)nc1C 10.8%, O=C(COC(=O)C1CC(=O)N(c2ccc3c(c2)OCCO3)C1)Nc1ccc2c(c1)CCC2 (stereo not given) 8.9%, O=C1CC(NS(=O)(=O)c2cccnc2)CN1c1cccc(F)c1 (stereo not given) 6.2%, COC(=O)C(C(=O)N1CCN(C)CC1)C1CCCCCC1 (stereo not given) -1.36%, Cc1ccc(NC(=O)c2cc(S(=O)(=O)N3CCOCC3)ccc2Cl)cc1S(=O)(=O)N1CCOCC1 9.95%, Cc1ccc(Nc2nc3ccccc3n3cnnc23)c(Cl)c1 5.8%, CCN(CC)C(=O)Cn1cc(C(=O)C(=O)NCCc2c[nH]c3ccccc23)c2ccccc21 7.03%

Reference: PubChem BioAssay AID624330 (Southern Research Specialized Biocontainment Screening …, 2012)
